Only some compounds are listed: those with a hit (about 7.3% of all), similar ones and a draw of the others.
AmpC no deterg – blocks E. coli AmpC beta-lactamase in detergent-free assay. P00811. AmpC nitrocefin hydrolysis, absorbance 480 nm, 0.0001% Triton. Potency, µM (highest dose often 57.1 µM), for the others: top-dose activity change, negative = inhibition, usual class: inhibitors. 0.52% of 330,000 active. AID 485341;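 note: potency is the fitted concentration of half-maximal effect; plate controls were no compound for no effect and no enzyme for full effect; nearly all actives have a fitted effect of over 20% in size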
Target sequence (P00811 whole entry, looked up): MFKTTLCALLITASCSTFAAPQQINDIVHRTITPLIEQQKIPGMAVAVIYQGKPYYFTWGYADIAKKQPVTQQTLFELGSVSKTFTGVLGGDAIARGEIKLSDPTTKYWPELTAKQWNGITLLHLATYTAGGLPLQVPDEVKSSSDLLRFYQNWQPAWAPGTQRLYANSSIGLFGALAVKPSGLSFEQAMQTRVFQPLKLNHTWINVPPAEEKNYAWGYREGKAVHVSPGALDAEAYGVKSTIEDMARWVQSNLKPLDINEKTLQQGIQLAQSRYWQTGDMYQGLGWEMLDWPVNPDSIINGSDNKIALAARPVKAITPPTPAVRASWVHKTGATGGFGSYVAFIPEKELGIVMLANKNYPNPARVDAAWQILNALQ
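AmpC (5.3 nM in the dispensed reagent) in 20 mM phosphate pH 7.0 with 0.01% (detergent screen) or 0.0001% Triton X-100 was preincubated with compounds for 15 min at room temperature. Nitrocefin was then added from an 800 uM solution, and hydrolysis was followed at 480 nm.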
AmpC detergent – blocks E. coli AmpC beta-lactamase in detergent assay; AmpC hydrolysis of nitrocefin, absorbance 480 nm, 0.01% Triton; 0.041% of 370,000 active; Potency, µM (highest dose often 114 µM), for the others: at the top dose activity change, negative = inhibition, hits mostly inhibitors; P00811;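 note: potency is the fitted concentration of half-maximal effect; 0% = no-compound wells and -100% = no-enzyme wells; nearly all actives have a fitted effect of over 25% in size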
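20 mM phosphate pH 7.0 + 0.01% (detergent screen) or 0.0001% Triton X-100; 5.3 nM AmpC reagent; cpd preinc 15 min RT; nitrocefin (800 uM stock) to start; A480 q20 s × 4 min; Activity was normalised to no-enzyme and no-compound control wells.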
FMDV antiviral – blocks foot and mouth disease virus; FMDV antiviral cell-based qHTS; 1.2% of 410,000 active; Potency, µM (top dose mostly 57.9 µM), without a hit: at the top dose activity change, negative = inhibition, most hits filed as inhibitors; calls by dose curve; tested in HEK293T cells; note: read-out not given here; potency is the fitted concentration of half-maximal effect; nearly all actives have a fitted effect of over 45% in size
HCMV inh – human cytomegalovirus inhibition | HFF cells, HCMV-luciferase reporter, 72 h; hits give low values | activity change, negative = inhibition, % at 57.5 µM | 4.5% of 410,000 active; in the data active = activity change below about -60%; inconclusive = no clear call, values can overlap the other calls; inactive = above about -39%
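Screen run at 2 compound doses on HFFs infected with reporter HCMV, MOI 1 PFU/cell. Luciferase activity from cell lysates at 72 h post infection gave inhibition relative to buffer-only and Salinomycin wells.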
HCV inhibitor – blocks hepatitis C virus. Huh7.5.1 HCVcc-Cre infection, luciferase reporter, 44 h. Potency, µM (titrated, usually from 41.8 µM), without a hit: at the top dose activity change, negative = inhibition, most hits filed as inhibitors. 3.4% of 340,000 active; note: potency is the fitted concentration of half-maximal effect
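HCVcc-Cre virus at an moi near 0.5 was added right after compound to cells cultured 4 h from seeding (1,000 cells/well). Luciferase activity was determined 44 h later, 15 min after substrate addition at RT.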
An asterisk follows results filed as active; [ ] = remark or other dose. Unless noted, calls come from the whole dose curve; as a rule, active = well fitted curve in the direction sought with a large enough effect; inconclusive = small, poorly fitted or top-dose-only effect, or another doubt; inactive = no such curve, though single readings can be large; an effect the other way counts as inactive or inconclusive. Unless noted, % is set by controls: 0 for no effect and ±100 for the full control effect.

How did Cc1cc(C(=O)N(C)CC(=O)Nc2ccc(Cl)c(C(F)(F)F)c2)no1 do in these assays?
AmpC no deterg: -22%; AmpC detergent: inconclusive; FMDV antiviral: -24%; HCMV inh: -6; HCV inhibitor: -21%

Results for CCCCCN(C(=O)CCC(=O)OCC(=O)N(CC#N)c1ccccc1)c1c(N)n(CCCC)c(=O)[nH]c1=O ?
AmpC no deterg: 139%; AmpC detergent: 0%; FMDV antiviral: -7%; HCMV inh: -3; HCV inhibitor: -6%

How did O=C1C=CC(=O)N1c1ccccc1N1C(=O)C=CC1=O do in these assays?
FMDV antiviral: inconclusive; HCMV inh: 0; HCV inhibitor: inconclusive

How did CC1=CC(C)(C)N(C(=O)CCl)c2cc(C)ccc21 do in these assays?
AmpC no deterg: -10%; AmpC detergent: 8%; FMDV antiviral: -28%; HCMV inh: -27; HCV inhibitor: inconclusive

What do the screens show for `COc1cccc(/C=N/NC(=O)C(=O)N2CCCCCC2)c1OC`?
AmpC no deterg: -13%; AmpC detergent: 0%; FMDV antiviral: 17%; HCMV inh: 8; HCV inhibitor: -1%

Results for COc1ccc(OCC(O)CN2CCN(CC(O)COc3ccc(OC)cc3)CC2)cc1 (stereo not given) ?
AmpC no deterg: 46%; AmpC detergent: -10%; FMDV antiviral: -4%; HCMV inh: 25; HCV inhibitor: inconclusive

How did CCCC(=O)Nc1ccc2c(c1)C(=O)NC2=O do in these assays?
AmpC no deterg: 45µM*; AmpC detergent: -16%; FMDV antiviral: -20%; HCMV inh: inconclusive; HCV inhibitor: 9%

What do the screens show for `CCC(C)(C)c1ccc(OCCCC[n+]2cccc(C)c2C)c(C(C)(C)CC)c1`?
AmpC no deterg: 129%; AmpC detergent: -3%; FMDV antiviral: inconclusive; HCMV inh: -97*; HCV inhibitor: 18µM*

How did CCc1nc2ccc(C(=O)NCCOc3ccc(OC)cc3)cn2c1N(CC)CCOC do in these assays?
FMDV antiviral: -1%; HCMV inh: 13

How did Cc1ccc(-c2n[nH]c(=S)c3ccccc23)cc1S(=O)(=O)NCC1CCCO1 (stereo not given) do in these assays?
AmpC no deterg: -14%; AmpC detergent: -10%; FMDV antiviral: -8%; HCMV inh: -63*; HCV inhibitor: inconclusive

How did Cc1ccc(Cc2c(C3CCCCC3)nc3ccc(Cl)cn23)cc1 do in these assays?
FMDV antiviral: 10%; HCMV inh: 9

Results for CCc1noc(C)c1C(=O)N1CCN(S(=O)(=O)c2cccs2)CC1 ?
AmpC no deterg: 0%; AmpC detergent: 0%; FMDV antiviral: 3%; HCMV inh: 13; HCV inhibitor: -8%

What do the screens show for `Cc1oc(-c2cc(F)ccc2F)nc1CN1CCN(c2ncnc3ccccc23)CC1`?
AmpC no deterg: 73%; AmpC detergent: -9%; FMDV antiviral: 16µM*; HCMV inh: -63*; HCV inhibitor: 0.56µM*

How did CCOC(=O)c1cc([N+](=O)[O-])c([N+](=O)[O-])cc1NC(C)=O do in these assays?
AmpC no deterg: -24%; AmpC detergent: -3%; FMDV antiviral: inconclusive; HCMV inh: -100*; HCV inhibitor: inconclusive

Results for Cc1ccc(/C=N/Nc2ccc3ccccc3n2)o1 ?
AmpC no deterg: -1%; AmpC detergent: 2%; FMDV antiviral: -17%; HCMV inh: -79*; HCV inhibitor: -30%

How did Cn1cnc([N+](=O)[O-])c1Oc1ccc2ccccc2c1 do in these assays?
AmpC no deterg: -6%; AmpC detergent: -1%; FMDV antiviral: 18µM*; HCMV inh: 23; HCV inhibitor: inconclusive

Results for CCc1ccc(S(=O)(=O)/N=C2\C=CC(=O)c3ccccc32)cc1 ?
AmpC no deterg: 16µM*; AmpC detergent: -4%

Results for COc1ccc(/C=C/C(=O)N2CCN(c3ccccc3)CC2)cc1S(=O)(=O)N1CCOCC1 ?
AmpC no deterg: 170%; AmpC detergent: 3%; FMDV antiviral: 14µM*; HCMV inh: inconclusive; HCV inhibitor: 32µM*

How did C[C@]12CCC3C(CC[C@H]4C[C@@H](O)CC[C@]34C)[C@H]1CC[C@H]2O (stereo not given in full) do in these assays?
AmpC no deterg: -29%; FMDV antiviral: -26%; HCMV inh: -20; HCV inhibitor: -5%

How did CCCN1[C@@H]2c3cccc(=O)n3C[C@H]1[C@H](CO)[C@H]2C(=O)NC1Cc2ccccc2C1 do in these assays?
HCMV inh: -10

Results for CCOC(=O)C1=C(C)C(c2cccc(Oc3ccccc3)c2)NC(=S)N1 (stereo not given) ?
AmpC no deterg: -55%; AmpC detergent: inconclusive; FMDV antiviral: 28µM*; HCMV inh: inconclusive; HCV inhibitor: inconclusive

Results for Cc1cc(C)c(S(=O)(=O)/N=C2\C=C(Nc3ccc(C(=O)O)cc3)C(=O)c3ccccc32)c(C)c1 ?
AmpC no deterg: 13µM*; AmpC detergent: -12%; FMDV antiviral: inconclusive; HCMV inh: -85*; HCV inhibitor: inconclusive

What do the screens show for `COc1ccccc1CCC(=O)OCC(=O)Nc1cccc(S(=O)(=O)N2CCOCC2)c1`?
AmpC no deterg: -9%; AmpC detergent: inconclusive; FMDV antiviral: -14%; HCMV inh: -3; HCV inhibitor: -16%

What do the screens show for `COc1ccc(-n2nnnc2SCC(=O)c2ccc3c(c2)OCCO3)cc1`?
AmpC no deterg: -23%; AmpC detergent: -1%; FMDV antiviral: -13%; HCMV inh: 4; HCV inhibitor: 22%

How did CCOC(=O)N1CCN(S(=O)(=O)c2ccc(C(=O)N(CCN(C)C)c3nc4ccc(CC)cc4s3)cc2)CC1 do in these assays?
AmpC no deterg: 10%; AmpC detergent: -15%; FMDV antiviral: 6%; HCMV inh: -39; HCV inhibitor: 1%

Results for COc1ccc(-c2nc(CN3CCN(c4ccccc4OC)CC3)c(C)o2)cc1 ?
AmpC no deterg: 151%; AmpC detergent: 3%; FMDV antiviral: 28µM*; HCMV inh: inconclusive; HCV inhibitor: inconclusive

What do the screens show for `O=c1[nH]c2ccccc2n1C1CCN(C(c2ccnc3ccccc23)c2nnnn2-c2ccc3c(c2)OCCO3)CC1` (stereo not given)?
FMDV antiviral: -22%; HCMV inh: -76*

How did C=C(Cl)COc1ccc2c(CC)cc(=O)oc2c1 do in these assays?
AmpC no deterg: -3%; AmpC detergent: -14%; HCMV inh: 8; HCV inhibitor: 8.9µM*

What do the screens show for `COc1cccc(C2N(Cc3ccccc3)C(=O)C2(F)F)c1OC` (stereo not given)?
AmpC no deterg: -20%; AmpC detergent: 8%; FMDV antiviral: -22%; HCMV inh: -21; HCV inhibitor: -2%

Results for Cc1nc(C)n(CC(C)C(=O)N2CCN(S(=O)(=O)c3ccccc3)CC2)n1 (stereo not given) ?
AmpC no deterg: 10%; AmpC detergent: 1%; FMDV antiviral: -4%; HCMV inh: 10; HCV inhibitor: 15%

What do the screens show for `COc1ccc(C(=O)NNC(=O)CSc2nnnn2-c2cc(OC)cc(OC)c2)cc1`?
AmpC no deterg: -33%; AmpC detergent: 0%; FMDV antiviral: -1%; HCMV inh: 8; HCV inhibitor: 11µM*

Results for COc1ccc(N2CCN(C(=O)CSc3nnnn3-c3ccc4c(c3)OCCO4)CC2)cc1 ?
AmpC no deterg: 25%; AmpC detergent: inconclusive; HCMV inh: inconclusive; HCV inhibitor: 7.9µM*

Results for CC1CCCCN1C(=O)C1CCN(c2nc(-c3ccccc3)nc3c2CCC3)CC1 (stereo not given) ?
AmpC no deterg: 181%; AmpC detergent: 0%; FMDV antiviral: inconclusive; HCMV inh: inconclusive; HCV inhibitor: 4µM*
